Values joined by “and” are separate entries in the source; they are usually repeats but may differ in a detail not shown here. Identical values can stand only once. The campaign covered roughly 5,500 compounds. About 2,000 (36%) were called active. About 18% were inconclusive and are not listed. No stated cut-off is given here; in the data, active means normalized growth mostly below about 0.91 (no sharp cut-off); inconclusive means no clear call, values can overlap the other calls; inactive means mostly above about 0.92. The list shows a part of the results.
Test: chemical genetic growth profiling, strain panel (AID 1159580);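 further: tested at 20 µM; growth read once vehicle control cultures reached saturation at 30 °C; 1 = growth at the plate median or of vehicle wells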
Conditions: S. cerevisiae deletion strains, growth OD

Measured: normalized growth

Nc1ncnc2c1ncn2C1C[C@H](O)[C@@H](CO)O1 (stereo partly specified)
inactive: locus YAL013W, strain DEP1, stronger effect = lower value 0.998 | locus YAL021C, strain ccr4, stronger effect = lower value 1.03 | locus YAL026C, strain drs2, stronger effect = lower value 1.02 | locus YAL030W, strain snc1, stronger effect = lower value 1.01 | locus YBL061C, strain skt5, stronger effect = lower value 1.01 | locus YBR009C, strain hhf1, stronger effect = lower value 1.02 | locus YBR021W, strain FUR4, stronger effect = lower value 1.02 | locus YBR023C, strain chs3, stronger effect = lower value 1 | locus YBR171W, strain sec66, stronger effect = lower value 1.03 | locus YBR229C, strain ROT2, stronger effect = lower value 0.962 | locus YBR231C, strain swc5, stronger effect = lower value 1.01 | locus YBR279W, strain paf1, stronger effect = lower value 1.01 | locus YCL011C, strain gbp2, stronger effect = lower value 1.02 | locus YCL016C, strain dcc1, stronger effect = lower value 1.01 | locus YCL029C, strain bik1, stronger effect = lower value 0.998 | locus YCL061C, strain MRC1, stronger effect = lower value 1.02 | locus YCL069W, strain vba3, stronger effect = lower value 1.01 | locus YCR088W, strain abp1, stronger effect = lower value 1.01 | locus YDL005C, strain med2, stronger effect = lower value 1.02 | locus YDL035C, strain GPR1, stronger effect = lower value 0.99 | locus YDL040C, strain nat1, stronger effect = lower value 1.01 | locus YDL074C, strain BRE1, stronger effect = lower value 1.01 | locus YDL101C, strain DUN1, stronger effect = lower value 0.99 | locus YDL185W, strain tfp1, stronger effect = lower value 0.986 | locus YDL192W, strain arf1, stronger effect = lower value 1 | locus YDR001C, strain nth1, stronger effect = lower value 1.01 | locus YDR069C, strain doa4, stronger effect = lower value 1.02 | locus YDR101C, strain arx1, stronger effect = lower value 1.04 | locus YDR137W, strain rgp1, stronger effect = lower value 1.02 | locus YDR159W, strain sac3, stronger effect = lower value 1.03 | locus YDR162C, strain NBP2, stronger effect = lower value 0.984 | locus YDR195W, strain ref2 0.994 | locus YDR297W, strain sur2, stronger effect = lower value 1.01 | locus YDR318W, strain mcm21, stronger effect = lower value 0.968 | locus YDR334W, strain swr1, stronger effect = lower value 1.01 | locus YDR335W, strain msn5, stronger effect = lower value 1 | locus YDR388W, stronger effect = lower value 0.993 | locus YDR392W, strain spt3, stronger effect = lower value 1.01 | locus YDR502C, strain sam2, stronger effect = lower value 0.991 | locus YEL003W, strain gim4, stronger effect = lower value 1.02 | locus YEL037C, strain rad23, stronger effect = lower value 1 | locus YEL061C, strain CIN8 (second series), stronger effect = lower value 1.02 | locus YEL061C, strain CIN8, stronger effect = lower value 1 | locus YER015W, strain faa2, stronger effect = lower value 1.01 | locus YER016W, strain bim1, stronger effect = lower value 1.02 | locus YER110C, stronger effect = lower value 0.993 | locus YER111C, strain swi4, stronger effect = lower value 1.02 | locus YER155C, strain BEM2 (second series), stronger effect = lower value 1.03 | locus YER155C, strain BEM2, stronger effect = lower value 0.998 | locus YER167W, strain BCK2, stronger effect = lower value 0.996 | locus YFR010W, strain ubp6, stronger effect = lower value 1.01 | locus YGL078C, strain dbp3, stronger effect = lower value 0.997 | locus YGL086W, strain mad1, stronger effect = lower value 1.06 | locus YGL167C, strain pmr1, stronger effect = lower value 1.02 | locus YGL173C, strain kem1, stronger effect = lower value 1.02 | locus YGL227W, strain vid30, stronger effect = lower value 1.01 | locus YGL240W, strain doc1, stronger effect = lower value 1.02 | locus YGL248W, strain PDE1, stronger effect = lower value 0.981 | locus YGL253W, strain hxk2, stronger effect = lower value 1.02 | locus YGR135W, strain pre9, stronger effect = lower value 0.98 | locus YGR252W, strain gcn5, stronger effect = lower value 0.953 | locus YHR013C, strain ard1, stronger effect = lower value 1.01 | locus YHR027C, strain rpn1, stronger effect = lower value 1 | locus YHR079C, strain IRE1 (second series), stronger effect = lower value 0.99 | locus YHR079C, strain IRE1, stronger effect = lower value 0.872 | locus YHR094C, strain hxt1, stronger effect = lower value 0.987 | locus YHR129C, strain ARP1, stronger effect = lower value 0.989 | locus YHR142W, strain chs7, stronger effect = lower value 1.02 | locus YHR200W, strain rpn10, stronger effect = lower value 0.987 | locus YIL066C, strain RNR3, stronger effect = lower value 0.986 | locus YIL073C, strain SPO22, stronger effect = lower value 0.994 | locus YIL125W, strain kgd1, stronger effect = lower value 0.994 | locus YIR030C, strain dcg1, stronger effect = lower value 0.991 | locus YJL092W, strain hpr5, stronger effect = lower value 1.01 | locus YJL095W, strain BCK1 (second series), stronger effect = lower value 1.01 | locus YJL095W, strain BCK1, stronger effect = lower value 0.989 and 0.886 | locus YJL115W, strain asf1, stronger effect = lower value 1.01 | locus YJL129C, strain trk1, stronger effect = lower value 1.03 | locus YJL134W, strain LCB3, stronger effect = lower value 0.996 | locus YJL154C, strain vps35, stronger effect = lower value 1.02 | locus YJL164C, strain tpk1, stronger effect = lower value 1.01 | locus YJL166W, strain qcr8, stronger effect = lower value 1.03 | locus YJL168C, strain set2, stronger effect = lower value 0.995 | locus YJL187C, strain SWE1 (second series), stronger effect = lower value 0.99 | locus YJL187C, strain SWE1, stronger effect = lower value 1.01
0.995 (inactive) and 0.849 (active): locus YHR030C, strain SLT2, stronger effect = lower value
